15 compounds from ChEMBL document CHEMBL1961873, “Compounds: GSK PKIS; Assays: Nanosyn kinase panel” (2012) can be followed below.

What is called inhibition is the relative decrease from the control value, in per cent.
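Further: each reported value is a mean percent inhibition of Aurora-A.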

The target of this assay is T1, Aurora kinase A (Homo sapiens) (UniProt O14965).
T1 sequence (whole entry): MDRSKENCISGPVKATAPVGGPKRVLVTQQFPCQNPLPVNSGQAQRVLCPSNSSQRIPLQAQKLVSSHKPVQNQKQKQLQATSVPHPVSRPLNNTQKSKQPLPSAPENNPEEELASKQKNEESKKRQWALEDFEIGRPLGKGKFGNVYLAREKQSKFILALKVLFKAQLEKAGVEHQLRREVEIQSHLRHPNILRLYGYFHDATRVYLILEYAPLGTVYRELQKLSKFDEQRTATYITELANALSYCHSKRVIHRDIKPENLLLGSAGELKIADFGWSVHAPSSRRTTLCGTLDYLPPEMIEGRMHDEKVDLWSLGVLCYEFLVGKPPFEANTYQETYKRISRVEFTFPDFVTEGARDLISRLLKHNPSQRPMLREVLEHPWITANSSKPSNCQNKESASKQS
The following applies: at 0.1 µM.
With `CS(=O)(=O)CCNCc1ccc(-c2ccc3ncnc(Nc4ccc(OCc5cccc(F)c5)c(C(F)(F)F)c4)c3c2)o1`, the inhibition turned out to be 4.12%.

For `Fc1cccc(COc2ccc(Nc3ncnc4sc(-c5cccs5)cc34)cc2Cl)c1`, the inhibition amounted to 1.44%.

For the compound `CC1=C(C(=O)Nc2ccc3[nH]ncc3c2)C(c2ccc3ccccc3c2)CC(=O)N1` (stereo not given), the inhibition is 7.34%. The figure for `CS(=O)(=O)CCNCc1ccc(-c2ccc3ncnc(Nc4ccc(OCc5ccccc5)c(Cl)c4)c3c2)o1` is 0.56%. The figure for `Cc1cc(O)cc(C)c1/C=C/c1cncc(-c2nn[nH]n2)c1` is -1.67%; for `O=C1Nc2ccc(C(=O)c3ccco3)cc2C1=Cc1cc(Cl)c(O)c(Cl)c1` it is 7.35%; for `COc1cc(C)c(NC(=O)CN(C)C)cc1Nc1nc(Nc2cccc(F)c2C(N)=O)c2cc[nH]c2n1` it is 2.06%. With `NC(=O)c1ccc(-c2nc(-c3ccccn3)c(-c3ccc4c(c3)OCO4)[nH]2)cc1`, the inhibition came out at 1.85%. The figure for `CCn1c(-c2nonc2N)nc2cnc(Oc3cccc(NC(=O)c4ccc(OCCN5CCOCC5)cc4)c3)cc21` is 6.07%; for `COc1cc2ncn(-c3cc(O[C@H](C)c4ccccc4Cl)c(C(N)=O)s3)c2cc1OC` it is 2.7%. Consider `Cc1ccc(C(=O)NC2CCCCC2)cc1-c1ccc(C(=O)NCC2CC2)cc1`, for which the inhibition stood at 4.04%.

As for `CCn1c(-c2nonc2N)nc2c(C#CC(C)(C)O)nc(CN3CCCC3)cc21`, the inhibition is 0.54%. The figure for `Cc1nn(C)c2cc(N(C)c3ccnc(Nc4cccc(S(N)(=O)=O)c4)n3)ccc12` is 20%; for `COc1cc2ncn(-c3cc(OCc4ccccc4Cl)c(C(N)=O)s3)c2cc1OC` it is 1.9%.

For the compound `COc1ccc2cc(-c3c(-c4ccncc4)nc(-c4ccc([S+](C)[O-])cc4)n3C)ccc2c1` (stereo not given), the inhibition turned out to be 3.45%.
